In PubChem BioAssay (NCI):
Compounds without any hit were thinned out: in the full panel of roughly 83,000, 20% have a hit.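 Results are percent growth after 48 hours of single-concentration exposure. 100 means growth as in untreated cells, lower positive values show inhibition; negative values down to -100 show cell death.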 Unmarked numbers belong to inactive results. The source made the active and inactive calls. How the source made its calls: active means growth percent below 10; inactive means the rest.

How the values were obtained:
Assay in all cases: NCI-60 one-dose screen, 48 h (100 = growth as untreated, 0 = no growth, -100 = all killed)
Details in all cases: 10 µM unless noted
SK-MEL-2 melanoma = system: SK-MEL-2 melanoma
EKVX NSCLC = system: EKVX NSCLC
SN12C renal = system: SN12C renal
UO-31 renal = system: UO-31 renal
TK-10 renal = system: TK-10 renal
ACHN renal = system: ACHN renal
CAKI-1 renal = system: CAKI-1 renal
A498 renal = system: A498 renal
CCRF-CEM leukemia = system: CCRF-CEM leukemia
MOLT-4 leukemia = system: MOLT-4 leukemia

Structure (SMILES) | growth (SK-MEL-2 melanoma) | growth (EKVX NSCLC) | growth (SN12C renal) | growth (UO-31 renal) | growth (TK-10 renal) | growth (ACHN renal) | growth (CAKI-1 renal) | growth (A498 renal) | growth (CCRF-CEM leukemia) | growth (MOLT-4 leukemia)
C#CCOc1ccccc1/C=N/Nc1nc(-c2ccc(Cl)cc2)cs1 | 102% | 77.5% | 93.8% | 75.9% | 145% | 95.3% | 92% | 81.4% | 96.6% | 90.8%
CSc1ccc(/C(=N/N=C(N)N)c2ccc(Cl)cc2)cc1 | -7.8% (active) | 35.1% | 7.12% (active) | 10.1% | 51.3% | 15% | 3.83% (active) | -21.6% (active) | 16.1% | 13.4%
CN1CCN(Cc2ccc(NC(=O)c3cncc(C#Cc4cnc5ccc(N6CCOCC6)nn45)c3)cc2C(F)(F)F)CC1 | -88.3% (active) | -47.5% (active) | -22.1% (active) | -81.2% (active) | -64.3% (active) | -97.8% (active) | -50.3% (active) | -94.3% (active) | -2.39% (active) | 0.376% (active)
Cc1[nH]c(C(=O)Nc2ccc(C(=O)NCC3CCNCC3)cc2OC(C)C)c(Cl)c1Cl | 97.9% | 82.8% | 81.4% | 88.6% | 90.2% | 99.9% | 76.7% | 79.4% | 32.6% | 19.6%
CCCCCN1C(=O)/C(=c2\sc3n(c2=O)C2C(NN=3)N(CC)C(=O)N2CC)c2cccc(C)c21 (stereo not given) | 97.1% | 56.2% | 74.3% | 62.7% | 96.5% | 43.9% | 41.3% | 12% | 30.6% | 53.1%
CCOC(=O)c1cccnc1Nc1ccc(NC(=O)Nc2ccc(Cl)c(C(F)(F)F)c2)cc1 | 37.2% | 40.6% | 51.3% | 34.1% | 40.3% | 35.3% | 22.6% | 41.3% | 29.5% | 24.9%
C#CCN(C)CCCOc1ccc(NC(=O)CCCCCCC(=O)NO)cc1Cl | 32.7% | 51.5% | 41.2% | 26.3% | 1.34% (active) | 20.3% | 17.9% | -12.1% (active) | 15.5% | 16.9%
CC(=C(c1ccc(OCCCN(C)C)cc1)c1ccc(OCCCN(C)C)cc1)c1ccc(Cl)cc1 | 99.3% | 94.7% | 85.5% | 88.5% | 96.5% | 92.6% | 92.6% | 79.2% | 66.8% | 65.3%
N#Cc1cccc(-c2cc(-c3ccc4c(c3)OCCO4)[nH]n2)c1 | 47.3% | 63.3% | 49.2% | 42.8% | 76.8% | 44.2% | 35.8% | 28.4% | 14.2% | 23%
O=C1[C@H]2Cc3c([nH]c4ccccc34)[C@H](c3ccc(Cl)cc3)N2C(=O)CN1C1CCN(CC2CCCCC2)CC1 | 98.2% | 81.5% | 69.7% | 39.1% | 112% | 74.8% | 37.9% | 80.4% | 39.3% | 35.1%
O=C(Nc1ccc(N2CCOCC2)cc1)Nc1ccc2c(ccn2C(=O)c2cccc(F)c2)c1 | 77.2% | 73.9% | 74.2% | 102% | 86.9% | 61.8% | 42.3% | 87.7% | 82.4% | 83.6%
CCOC(=O)C1=C(C)NC(C)=C(C(=O)OCc2ccccc2)C1c1cccc(C#N)c1 (stereo not given) | 24.9% | 37.1% | 36.5% | 43.8% | 83.7% | 47.1% | 32.4% | -4.45% (active) | 25.5% | 31.5%
